Measurements published in PubChem BioAssay (NCI).
The panel holds about 79,000 compounds, 15% with a hit somewhere; the sample as a whole holds those more often. Rule as the data show it: active = growth inhibition above about 70%; inactive = the rest.

Columns and labels:
[1] = NCI Yeast Anticancer Drug Screen. Data for the rad50 strain (AID 155);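 also: 0% = growth of vehicle-only cultures of the same strain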; conditions: S. cerevisiae rad50 strain growth inhibition; at 50.0 µM; active compounds read high
Outline: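 Vehicle-treated cultures provide the reference for the growth inhibition reported for compound-exposed, repair-deficient yeast.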

[2] = NCI Yeast Anticancer Drug Screen. Data for the mec2-1 strain (AID 157); conditions: S. cerevisiae mec2-1 strain, at 50.0 µM, active compounds read high
Outline: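 Yeast mec2-1 mutant treated with compound. Readout: growth inhibition vs vehicle controls.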

[3] = NCI Yeast Anticancer Drug Screen. Data for the sgs1 mgt1 strain (AID 161);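 also: 0% = growth of cultures given vehicle only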; conditions: S. cerevisiae sgs1 mgt1 strain, at 50.0 µM, active compounds read high
Outline: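 Test agents were incubated with a DNA-repair-mutant yeast strain. Growth was then read and compared against vehicle-treated controls.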

[4] = NCI Yeast Anticancer Drug Screen. Data for the cln2 rad14 strain (AID 165);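 also: 0% = growth equal to vehicle treated cultures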; conditions: S. cerevisiae cln2 rad14 strain, at 50.0 µM, active compounds read high
Outline: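 cln2 rad14 yeast strain; compound exposure; growth inhibition read vs vehicle controls.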

[5] = NCI Yeast Anticancer Drug Screen. Data for the bub3 strain (AID 167); conditions: S. cerevisiae bub3 mutant strain, at 50.0 µM, active compounds read high
Outline: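 Mutant yeast screening strain plus compound; vehicle-treated cultures serve as the 0% inhibition reference.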

[6] = NCI Yeast Anticancer Drug Screen. Data for the mlh1 rad18 strain (AID 175); conditions: S. cerevisiae mlh1 rad18 strain growth inhibition; at 50.0 µM; active compounds read high
Outline: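 Yeast w/ defined DNA-repair lesions; compound exposure; growth vs vehicle controls → % inhibition.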

Measured: growth inhibition

CC1COC(c2ccc(Cl)cc2Cl)O1 (centres undefined)
inactive: [1] 8.35% | [2] -2.4% | [3] -1.1% | [4] 1.25% | [5] 2.75% | [6] -0.65%

CC(=O)n1[nH]c(=O)n(-c2ccccc2)c1=O
inactive: [1] -23% | [2] -20.1% | [3] -17.9% | [4] 10.1% | [5] -26.1% | [6] -24.5%

CCNC(=O)C(CC)(CO)CO
inactive: [1] -16.4% | [2] -3.4% | [3] -3.95% | [4] 6.2% | [5] 0.65% | [6] 4.5%

CC1(N)CC2CCC1C2 (centres undefined)
inactive: [1] -3.5% | [2] -1.25% | [3] 5% | [4] -14.2% | [5] -21.4% | [6] 2.75%

COc1ccc(/C=N/NC(=O)NNC(=O)c2cc([N+](=O)[O-])cc([N+](=O)[O-])c2)cc1OC
inactive: [1] 33.2% | [2] 13.3% | [3] 36.7% | [4] 15.4% | [5] 3.6% | [6] 32.4%

Cc1ccc2c(Nc3ccc(NS(C)(=O)=O)cc3C)c3ccccc3nc2c1
inactive: [1] 42.4% | [2] -27.4% | [3] 6.2% | [4] 4.2% | [5] 4.25% | [6] -23.5%

O=C(COc1ccc2c(=O)cc(-c3ccc(Cl)cc3)oc2c1)N1CCN(c2ccccc2)CC1
inactive: [1] 9.15% | [2] 7.05% | [3] -8.8% | [4] 29.1% | [5] 3.95% | [6] 10.9%

N#CC(/C(=N\NC(=O)c1ccncc1)C(=O)Nc1ccc([N+](=O)[O-])cc1[N+](=O)[O-])c1nc(-c2ccc(Br)cc2)cs1 (centres undefined)
inactive: [1] 0.25% | [2] -3.75% | [3] -15.1% | [4] 7.6% | [5] 12.9% | [6] -7.85%

CNC(=O)OCc1c(COC(=O)NC)c(-c2ccsc2)n2c1CCC2
inactive: [1] 17.5% | [2] 13.6% | [3] 37.1% | [4] -5.6% | [5] -22.4% | [6] 8.25%

COc1cc(C(=O)CBr)c(OC)cc1C
inactive: [1] 10.9% | [2] -10.7% | [3] 38% | [4] 17% | [5] 2.15% | [6] 46.8%

COC/C=C\COC
inactive: [1] 3.45% | [2] 5% | [3] 17.6% | [4] -2.15% | [5] -6.3% | [6] 22.1%

CC(=O)CC(=O)NC(C)c1ccccc1 (centres undefined)
inactive: [1] -4.05% | [2] -12.8% | [3] -4.65% | [4] -18.5% | [5] -7.3% | [6] 3.2%

CC1CCC2(C)OC1OC2CN (centres undefined)
inactive: [1] 1.15% | [2] 2.85% | [3] -2.2% | [4] -0.55% | [5] 0.3% | [6] -4.65%

CCOc1cc2c(cc1Cc1ccc3c(c1)OCO3)OCO2
inactive: [1] -8.15% | [2] -11.8% | [3] -5.6% | [4] -12.1% | [5] 4.35% | [6] 1.3%

CCCCCCCCCCCCCCCCCC(=O)OCC(CO)OC(=O)CCCCCCCCCCCCCCCCC (centres undefined)
inactive: [1] 4.45% | [2] -9.65% | [3] 7.3% | [4] 6.95% | [5] 34.1% | [6] 29.7%

COc1cc(C2c3cc4c(cc3OC(N3CCCCC3)C2C)OCO4)cc(OC)c1OC (centres undefined)
inactive: [1] -13.4% | [2] -20.1% | [3] -18.1% | [4] 0.15% | [5] -23.6% | [6] -12.6%

CC1=C(C(=O)NCc2ccccc2)C(c2ccco2)C(C(=O)NCc2ccccc2)=C(C)N1
inactive: [1] -34.5% | [2] -20.4% | [3] -37.5% | [4] -13.3% | [5] -9.9% | [6] -21.8%

Fc1ccc(-c2nnc(-c3ccc4ccccc4c3)o2)cc1
inactive: [1] 18.1% | [2] -11.3% | [3] 21.4% | [4] 12.2% | [5] 35.8% | [6] -1.3%

CCOC(=O)C(C(=O)OCC)C(C(=O)OCC)C(=O)OCC
inactive: [1] -22.7% | [2] 4.45% | [3] -6.2% | [4] -9.65% | [5] -14.5% | [6] -9.05%
